# Columns and labels:
# PEG-3 [1] = target: PEG-3 (UniProt Q6IN02); test: inhibition of PEG-3 promoter-driven reporter – cell-based, HeLa, luciferase, CREF/GAPDH counter-screen panel, dose response (AID 624167); settings: CREF/GAPDH counter-screens; HeLa PEG-Prom luciferase reporter, overnight, run 1, dose range 1, at 100 µM (top of the series) unless noted
# PEG-3 [2] = target: PEG-3 (UniProt Q6IN02); test: as above; settings: CREF/GAPDH counter-screens; HeLa PEG-Prom luciferase reporter, overnight, run 2, dose range 1, at 100 µM (top of the series) unless noted
# Rat fibroblasts (CREF) [3] = test: as above; settings: CREF/GAPDH counter-screens; run 1, dose range 1, at 100 µM (top of the series)
# Rat fibroblasts (CREF) [4] = test: as above; settings: CREF/GAPDH counter-screens; run 2, dose range 1, at 100 µM (top of the series)
# [5] = target: Tumor necrosis factor receptor superfamily member 10B (Homo sapiens) (UniProt O14763); test: viability loss of caspase-8 NB7 cells with TRAIL – with/without TRAIL, luminescence panel, confirmation (AID 651596); settings: NB7 neuroblastoma + caspase-8, TRAIL sensitization, NB7 Caspase-8, with TRAIL, mean of runs, at 10 µM, stronger effect = higher value
# Chain of Tumor necrosis factor receptor superfamily member 10B (Homo sapiens) (O14763 whole entry, looked up): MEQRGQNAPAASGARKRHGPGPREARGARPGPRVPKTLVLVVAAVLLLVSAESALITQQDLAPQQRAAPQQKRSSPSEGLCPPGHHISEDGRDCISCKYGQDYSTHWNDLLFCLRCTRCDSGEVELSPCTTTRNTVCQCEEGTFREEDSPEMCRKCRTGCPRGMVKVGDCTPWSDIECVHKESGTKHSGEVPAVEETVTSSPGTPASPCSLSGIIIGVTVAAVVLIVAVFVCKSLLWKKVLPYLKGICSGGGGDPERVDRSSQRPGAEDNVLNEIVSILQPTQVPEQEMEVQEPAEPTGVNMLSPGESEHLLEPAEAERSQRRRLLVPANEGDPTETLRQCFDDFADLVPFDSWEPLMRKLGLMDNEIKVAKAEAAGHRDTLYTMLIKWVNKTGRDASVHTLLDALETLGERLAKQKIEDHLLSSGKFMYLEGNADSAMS
# [6] = as above; settings: NB7 neuroblastoma + caspase-8, without TRAIL, NB7 Caspase-8, without TRAIL, mean of runs, at 10 µM
# Chain of PEG-3 (Q6IN02 whole entry, looked up): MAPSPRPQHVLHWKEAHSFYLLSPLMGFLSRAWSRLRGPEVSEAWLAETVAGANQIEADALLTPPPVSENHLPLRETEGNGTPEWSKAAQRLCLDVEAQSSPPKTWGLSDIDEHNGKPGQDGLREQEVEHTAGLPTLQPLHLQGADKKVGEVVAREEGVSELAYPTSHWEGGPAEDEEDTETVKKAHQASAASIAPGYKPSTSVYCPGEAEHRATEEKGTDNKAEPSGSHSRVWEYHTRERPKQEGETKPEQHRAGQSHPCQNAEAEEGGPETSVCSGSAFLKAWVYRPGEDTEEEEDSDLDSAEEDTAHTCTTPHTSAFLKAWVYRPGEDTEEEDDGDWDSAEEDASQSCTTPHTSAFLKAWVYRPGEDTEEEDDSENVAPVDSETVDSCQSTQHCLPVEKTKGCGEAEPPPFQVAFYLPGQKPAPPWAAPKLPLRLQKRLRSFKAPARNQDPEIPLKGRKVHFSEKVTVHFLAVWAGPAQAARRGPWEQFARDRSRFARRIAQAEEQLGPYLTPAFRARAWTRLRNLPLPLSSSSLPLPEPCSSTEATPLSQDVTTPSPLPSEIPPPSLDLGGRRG
Structure (SMILES),inhibition (PEG-3 [1]),inhibition (PEG-3 [2]),inhibition (Rat fibroblasts (CREF) [3]),inhibition (Rat fibroblasts (CREF) [4]),activity [5],activity [6]
COc1cccc(NC(=O)c2nc(S(C)(=O)=O)ncc2Cl)c1,99.3%,101%,99.4%,99.1%,13.1%,19.6%
O=C(O)c1ccc(N/N=C/c2ccc3c(c2)OCO3)cc1,98%,102%,67.2%,62.5%,,
C=C1CC2(OC1=O)c1ccccc1CCc1ccccc12,102%,101%,95.7%,97.7%,97.2%,99.3%
COCCCNC(=O)c1ccc(Cn2c(=O)c3ccccc3n(Cc3ccccc3C#N)c2=O)cc1,63.4%,64%,40.3%,38.4%,,
CCCCCCCn1c(=N)n(CC(=O)c2ccco2)c2ccccc21,102%,100%,95.9%,98%,,
COCCn1c(C)cc(C(=O)COC(=O)c2cccc(O)c2)c1C,89.5%,91.3%,98.3%,97.1%,86.2%,87.7%
CC(=O)c1cccc(-c2ccnc3c2CC(C(=O)Nc2cccc(NS(C)(=O)=O)c2)O3)c1 (configuration not stated),58%,65%,30%,47.2%,74.9%,73.6%
Cc1cc(S(=O)(=O)c2ccc(Cl)cc2)nc(S(=O)(=O)c2ccc(Cl)cc2)c1C#N,99.1%,101%,98.2%,98.8%,,
O=C(CNCCC1=CCCCC1)Nc1ccc(N2CCCCCC2)cc1,102%,102%,99.4%,100%,,
CN(C)c1ccc(Nc2nc(N)c3ccccc3n2)cc1,97.9%,99.2%,97.2%,98%,95.9%,95.8%
CC1CC(C)C(=O)C(C(CC2CC(=O)NC(=O)C2)OC(=O)CC(=O)c2ccccc2)C1 (configuration not stated),72.4%,85.5%,44.6%,23.7%,,
CCOc1ccc(NC(=O)Nc2cccc(C(=O)O)c2)cc1,98%,94.6%,91.9%,94.1%,,
N=c1n(CCN2CCCCC2)c2ccccc2n1CC(O)c1ccc(Cl)c(Cl)c1 (configuration not stated),99.3%,98.6%,100%,99.7%,,
CCCCC(=O)NC(c1ccccc1)c1ccc2cccnc2c1O (configuration not stated),90.4%,93.6%,-26%,-7.89%,,
Cc1ccc(-n2[nH]c(=O)c(-c3ccccn3)c2C)cc1,94.8%,90.3%,86.5%,87.2%,,
COc1cccc(-c2sc3ccccc3c2-c2ccc(OCCN(C)C)cc2)c1,99.6%,98.6%,98.7%,99.3%,,
O=C(O)c1cccc(COc2ccccc2Cl)c1,96.7%,87.5%,97%,72.1%,,

Structure (SMILES),inhibition (PEG-3 [1]),inhibition (PEG-3 [2]),inhibition (Rat fibroblasts (CREF) [3]),inhibition (Rat fibroblasts (CREF) [4]),activity [5],activity [6]
CCCSc1ccc2nc(-c3ccccc3)cn2c1,98.4%,98.8%,92.4%,95.7%,,
CC1CCN(c2ccc(-c3cccc(NC(=O)C(F)(F)F)c3)nn2)CC1,93.8%,94.5%,99.2%,99.5%,97.5%,97.7%
COc1cc(/C=N/O)ccc1OCc1ccc(C(=O)O)cc1,88.6%,90.2%,92%,91.3%,72.7%,65.7%
COc1ccc(OCc2cccc(C(=O)O)c2)cc1,98.7%,102%,90.9%,89.6%,62.9%,55.2%
C(=Cc1cnc2ccccc2n1)c1ccc2c(c1)OCO2,94.6%,98.4%,95.9%,95.7%,92.9%,92.6%
COCCn1c(C)cc(C(=O)CSc2nnc(C)s2)c1C,96.1%,94.9%,90.8%,90.7%,53.5%,49%
C(=N\Nc1nc2ccccc2[nH]1)/c1ccccn1,93.6%,101%,93.7%,96.8%,92%,95.6%
CN1CCN(c2ccc(-c3ccc4ccccc4n3)cc2)CC1,99.5%,101%,98.1%,98.6%,88.5%,84.3%
C=C1CC(COc2ccc3c(C)c(Cl)c(=O)oc3c2)(c2ccccc2)OC1=O (configuration not stated),99.6%,101%,98.2%,98%,97.8%,99%
COc1ccc(/C=C/c2nc3ccccc3n2C)cc1,99.2%,97.5%,100%,99.9%,97.2%,97.1%
CCCCCCCNC(=O)C1(CC2CC(c3cccc(Br)c3)=NO2)CCNCC1 (configuration not stated),99.6%,101%,99.7%,99.2%,60.5%,98.4%
C/C(=N\NC(=O)c1n[nH]c2c1CCC2)c1cccs1,98.6%,99.7%,96.7%,94.4%,80.4%,76.2%
OCC1OC(n2ccc3c(NO)ncnc32)C(O)C1O (configuration not stated),99.4%,101%,95.4%,94.6%,98.8%,99.1%
Cc1cc(C(=O)CN2C(=O)c3ccccc3S2(=O)=O)c(C)n1CC1CCCO1 (configuration not stated),102%,99.2%,99.2%,89.4%,87.9%,89%
Cc1ccccc1OCC(O)CNC1CCC(NCC(O)COc2ccccc2C)CC1 (configuration not stated),94.1%,95.8%,98.1%,97.9%,94.4%,99.8%
COc1cc(SC)ccc1C(=O)Nc1nc2ccccc2[nH]1,99.2%,101%,96.9%,97.9%,99%,99%
